Reference: PubChem BioAssay
Calls of active or inactive are those of the source.

Key:
[1] = compound effects on lung adenocarcinoma cell viability – A549, calcein-AM fluorescence, 48 h, basal, profiling panel (AID 1162); details: higher = more signal
[2] = compound effects on differentiated 3T3-L1 adipocyte viability – cell-based, 3T3-L1 adipocytes, calcein-AM fluorescence, 48 h, basal, profiling panel (AID 1163); details: 3T3-L1 adipocytes viability, higher = more signal
[3] = compound effects on hepatocellular carcinoma cell viability – HepG2, calcein-AM fluorescence, 48 h, basal, profiling panel (AID 1164); details: higher = more signal
[4] = compound effects on multiple myeloma cell viability – MM1S, calcein-AM fluorescence, 48 h, basal, profiling panel (AID 1165); details: higher = more signal;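 note: viability of MM1S multiple myeloma cells under basal unstimulated conditions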
[5] = calcein-AM signal in unstimulated myeloma cells – cell-based, calcein-AM fluorescence, 48 h, PK04 Diversity Set, profiling panel (AID 1166); details: RPMI8226 myeloma viability, higher = more signal;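 note: cells grown under basal conditions without added stimulus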
[6] = JC-1 mitochondrial signal, unstimulated HepG2 cells – cell-based, JC-1 fluorescence, 24 h, 100 nL compound, profiling panel (AID 1167); details: HepG2 mitochondrial potential, higher = more signal
[7] = JC-1 mitochondrial signal, unstimulated adipocytes – cell-based, JC-1 fluorescence, 3T3-L1 adipocytes, 24 h, 100 nL compound, profiling panel (AID 1168); details: JC-1 mitochondrial fluorescence, higher = more signal, called active from +8 up or from −8 down
[8] = JC-1 mitochondrial signal, unstimulated myeloma cells – cell-based, JC-1 fluorescence, RPMI8226, 24 h, 100 nL compound, profiling panel (AID 1169); details: JC-1 mitochondrial potential fluorescence, higher = more signal
[9] = JC-1 mitochondrial signal, unstimulated MM1S myeloma – cell-based, JC-1 fluorescence, 24 h, 100 nL compound, profiling panel (AID 1170); details: MM1S mitochondrial potential, higher = more signal
[10] = resazurin metabolic signal in A549 cells – cell-based, resazurin fluorescence, 24 h, PK04 Diversity Set, profiling panel (AID 1171); details: A549 viability, higher = more signal, called active from +8 up or from −8 down
Note: test concentration not given here.

Row | SMILES | z-score [1] | z-score [2] | z-score [3] | z-score [4] | z-score [5] | z-score [6] | z-score [7] | z-score [8] | z-score [9] | z-score [10]
1 | CC(C)[Si]1(C(C)C)OCc2cc(-c3ccc(-c4ccc(Cl)c(Cl)c4)o3)nc(-c3ccccc3)c21 | -0.715 | 0.369 | -0.738 | -1.77 | -1.8 | -1.18 | -0.485 (inactive) | 0.194 | 0.406 | 0.793 (inactive)
2 | CCCCCC1=C2CNC(C)(C(=O)OC)C=C2C(C)C1=O (stereo not given) | -1.23 | -0.0708 | -1.29 | -0.865 | -0.467 | -1.71 | -1.22 (inactive) | 0.782 | -0.362 | -0.722 (inactive)
3 | CCOC(=O)C[C@H]1[C@H](OC(=O)c2ccc(-c3ccccc3)cc2)[C@@H](NC(=O)CC(C)C)c2cc(OCCCO)ccc2N1C(=O)c1ccc2ccccc2n1 | 1.37 | 0.556 | 0.627 | 0.139 | 0.0627 | 1.66 | 1.47 (inactive) | -0.233 | -0.411 | 0.713 (inactive)
4 | COCCOC(=O)N1C(=O)[C@@]2(c3cc(C#CCNC(N)=O)ccc31)[C@H](C(N)=O)[C@H]1C(=O)O[C@H](c3ccccc3)[C@H](c3ccccc3)N1[C@@H]2c1ccccc1OCCO | 0.533 | 0.0371 | -0.362 | -1.24 | 0.458 | -2.02 | -0.278 (inactive) | -0.159 | 0.244 | 0.291 (inactive)
5 | C=CCNC(=O)[C@@H]1[C@H]2C(=O)O[C@H](c3ccccc3)[C@H](c3ccccc3)N2[C@H](c2ccccc2OCCO)[C@@]12C(=O)N(C(=O)OCCOC)c1ccc(C#CC3(O)CCCCCC3)cc12 | -0.21 | 1.21 | -1.27 | -2.55 | -3.61 | -0.746 | -0.389 (inactive) | -0.816 | -0.761 | -0.628 (inactive)
6 | CC(C)c1ccc(NN2C(C(O)c3ccc(C#N)cc3)C=CC3C(=O)N(c4ccccc4)C(=O)C32)cc1 (stereo not given) | -0.0204 | -0.708 | -0.21 | -0.303 | -0.0634 | -1.22 | -0.662 (inactive) | 0.629 | 0.179 | -1.28 (inactive)
7 | CCCCCCc1nc(Cc2cc(OC)c(OC)c(OC)c2)cc2c1[Si](C(C)C)(C(C)C)OC2 | -1.79 | 0.5 | 0.0671 | -3.02 | -4.45 | 0.785 | 0.705 (inactive) | -1.06 | -0.48 | 1.64 (inactive)
8 | [N-]=[N+]=Nc1ccccc1C[C@@]1(C(=O)N2CCOCC2)N=C(c2ccc(OCCCO)cc2)O[C@@H]1c1ccccc1 | 0.239 | -0.231 | 1.01 | -1.92 | -2.57 | 1.02 | 0.752 (inactive) | -1.23 | -0.324 | -1.07 (inactive)
9 | CCCC[C@@H]1C[C@H]1[C@@H](NC(=O)c1cccs1)c1ccccc1C(F)(F)F | 0.11 | -0.556 | -0.305 | -0.6 | -1.72 | -2.45 | -1.22 (inactive) | -0.307 | -1.24 | -0.462 (inactive)
10 | COCCOC(=O)N1C(=O)[C@@]2(c3ccccc31)[C@H](C(=O)NC[C@H](O)c1ccccc1)[C@H]1C(=O)O[C@H](c3ccccc3)[C@H](c3ccccc3)N1[C@@H]2c1ccc(O)cc1 | 0.0528 | 2.18 | -0.921 | -1.12 | -3.46 | -1.33 | -0.221 (inactive) | -1.32 | -0.0503 | 0.0737 (inactive)
11 | CCCCC(CC)C(O)C1C=CC2C(=O)N(C)C(=O)C2N1Nc1ccccc1 (stereo not given) | -0.959 | -1.12 | -0.195 | -0.0591 | -0.885 | -1.02 | -1.03 (inactive) | -0.3 | -0.348 | -0.83 (inactive)
12 | COCCOC(=O)N1C(=O)[C@@]2(c3cc(C#CC4(O)CCCCCC4)ccc31)[C@H](C(=O)N1CCc3cc(OC)c(OC)cc3C1)[C@H]1C(=O)O[C@H](c3ccccc3)[C@H](c3ccccc3)N1[C@@H]2c1ccc(OCCO)cc1 | -0.111 | 0.172 | -0.653 | -1.83 | -0.468 | -0.32 | 0.354 (inactive) | -0.542 | -1.39 | -0.317 (inactive)
13 | COC(=O)[C@@]1(Cc2ccc(F)cc2)[C@H]2c3cc(C(=O)N4CCCC4)n(CCc4c[nH]c5ccccc45)c3C[C@H]2CN1C(=O)c1ccccc1 | -1.41 | -0.743 | -1.33 | -1.57 | -3.02 | 0.28 | -0.222 (inactive) | -0.915 | -1.21 | -1.22 (inactive)
14 | Cn1cccc1C(O)C1C=CC2C(=O)N(c3ccccc3)C(=O)C2N1Nc1ccccc1 (stereo not given) | -0.514 | -1.86 | 0.316 | -0.615 | -0.244 | -1.3 | -0.96 (inactive) | -0.509 | -1.32 | -0.386 (inactive)
15 | COCC(=C=CC[C@H](O)c1ccc(CO)o1)CCO | 0.0135 | -0.651 | 0.676 | -0.558 | 0.368 | -0.649 | -0.0348 (inactive) | -0.495 | 0.363 | -0.0239 (inactive)
16 | COC(=O)c1c(CC[C@@H](CO)NC(=O)N2CCC[C@H]2Cn2cc(C3(O)CCCCC3)nn2)oc(C(C)=O)c1C(=O)OC | -0.615 | 0.209 | -0.513 | 0.205 | 0.577 | 0.223 | -0.629 (inactive) | -0.667 | -0.38 | -0.168 (inactive)
17 | CCOC(=O)C1=C[C@@H](c2ccccc2)N(S(=O)(=O)c2ccc(C)cc2)[C@H]1c1ccc(OC)cc1 | -0.841 | -0.0112 | -0.157 | -0.62 | -0.926 | 1.03 | -0.708 (inactive) | 0.692 | -0.441 | 1.63 (inactive)
18 | COC(=O)[C@@]1(Cc2ccc(OC)cc2)[C@H]2c3cc(C(=O)N4CCCC4)n(CCO)c3C[C@H]2CN1C(=O)c1ccccc1 | -0.832 | 0.929 | 0.519 | -1.25 | -0.974 | 1.59 | -1.55 (inactive) | 0.506 | -1.35 | -1.07 (inactive)
19 | CC1=C2[C@@H](CCc3ccccc3)OB(O)C[C@@H]2[C@@H]2C(=O)N(Cc3ccccc3)C(=O)[C@@H]2C1 | -0.261 | -0.351 | -0.932 | -2.9 | -2.4 | -0.999 | -0.301 (inactive) | 0.49 | 0.821 | -0.17 (inactive)
20 | CCCC[C@@H](O)C1=C(COC)C[C@H]2C(=O)N(C)C(=O)[C@H]2[C@H]1CO | 1.28 | 1.13 | 1.48 | -0.211 | 0.536 | 1.23 | -0.987 (inactive) | 0.335 | -1.98 | 0.368 (inactive)
21 | CCOC(=O)C[C@H]1[C@H](OC(=O)c2cc3ccccc3oc2=O)[C@@H](NC(=O)CC(C)C)c2cc(OCCCO)ccc2N1C(=O)c1ccc2ccccc2n1 | -0.326 | -0.166 | 0.311 | -0.18 | 0.156 | -0.858 | -0.415 (inactive) | -0.272 | -0.692 | -0.103 (inactive)
22 | Cc1ccc(N2C(=O)c3ccccc3[C@@H](C(=O)NCCCN(C)C)[C@@H]2c2ccc(CO)cc2)nc1 | -0.249 | 0.297 | 0.0355 | 0.817 | -0.71 | -0.685 | 0.208 (inactive) | -0.0886 | -0.241 | -0.0494 (inactive)
23 | [N-]=[N+]=Nc1ccccc1[C@H]1OC(c2ccc(OCCCO)cc2)=N[C@@]1(Cc1ccccc1)C(=O)NCCN1CCOCC1 | -0.449 | 0.91 | -1.21 | -2 | -3.41 | 2.36 | 1.83 (inactive) | -1.06 | -0.638 | -2 (inactive)
24 | CCCC=C(CCC)[C@@H](NP(=O)(c1ccccc1)c1ccccc1)c1ccc(-c2ccccc2)cc1 | -1.51 | -0.933 | -1.47 | -1.67 | -2.96 | -4.76 | 0.74 (inactive) | -0.343 | -2.36 | 0.647 (inactive)
25 | CC1CC/C=C\[C@H]2OC34C=CCN(c5ccc6ccccc6c5)C(=O)[C@H]3N(CCCO)C(=O)[C@@H]4C2C(=O)O1 (stereo not given in full) | -0.391 | -0.229 | -0.597 | -0.144 | -0.143 | -0.519 | -0.856 (inactive) | 0.17 | 0.707 | -0.525 (inactive)
26 | C=CCOC(=O)[C@@]1(Cc2ccccc2)C[C@H]2CO[C@H](c3ccc(OC)cc3)N2C1=O | 0.158 | 0.223 | -0.311 | -0.657 | -1.5 | -0.574 | 0.437 (inactive) | -0.272 | -0.47 | 0.864 (inactive)
27 | COC(=O)[C@@]1(Cc2ccccc2)[C@H]2c3cc(C(=O)N4CCCC4)n(CCc4ccccn4)c3C[C@H]2CN1C(=O)c1ccccc1 | -1.16 | 1.13 | -0.503 | -1.59 | -1.32 | 0.571 | 0.533 (inactive) | -0.272 | -0.618 | 0.523 (inactive)
28 | C=CCC(OC(C)=O)[C@@H]1[C@@H](N(Cc2cccc3ccccc23)C(=O)Cc2ccc(F)cc2)c2cc(OCCCO)ccc2N1C(=O)c1ccc2ccccc2c1 (stereo not given in full) | 0.937 | 1 | 0.975 | -0.222 | -0.754 | 2.9 | -0.249 (inactive) | -0.774 | -0.45 | 1.25 (inactive)
